{"source": "PubChem BioAssay (EPA / NIEHS)", "note": "Several values for one entry are separate records, joined by “and”; a condition that tells them apart may be missing. Equal values may be shown once. More than one record can exist for a structure, and the calls need not agree. Activity calls are given as the source filed them. How the source made its calls: active means hit-call score of the fitted dose curve at least 0.9, where 1 is the maximum; inactive means score below 0.9.", "data": [{"assay": "CCTE_Shafer_MEA_dev_per_burst_interspike_interval: CCTE's Neural Network Formation Assay for Burst Interspike Interval, Shafer Lab (AID 2284044);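 further: mean spike spacing inside bursts as AUC over recordings on days 5 7 9 12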;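 on AC50: potency for a decrease of within-burst interspike interval below DMSO level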", "method": "CCTE_Shafer_MEA_dev assay is conducted using Axion Biosystems 48 well microelectrode array (MEA) plates and Maestro recording system. Each well of the MEA plate contains a grid of 16 microelectrodes embedded in the culture surface. Electrically active cells, such as neurons, can be cultured over the electrodes, and electrical activity in these cells can be recorded extracellularly. The spontaneous firing of neurons is captured from each electrode on a microsecond timescale providing both temporally and spatially precise data. […] The CCTE_Shafer_MEA_dev assay uses primary cultures of rat cortical neurons. Recordings are made on days post-plating 5, 7, 9 and 12. As these cultures mature over time, neural networks develop functional activity and form cohesive networks in which electrical activity can be highly coordinated. CCTE_Shafer_MEA_dev_per_burst_interspike_interval is 1 of 19 assay components of the CCTE_Shafer_MEA_dev assay. It measures the average time interval between spikes (action potential firings) within a single-electrode burst (temporally-clustered group of spikes) during a recording in a microelectrode array (MEA) using Axion Biosystems Maestro 768 channel amplifier with the AxIS adaptive spike detector. The mean inter-spike interval within bursts is averaged across the actively bursting electrodes to report a well-mean value. To collapse across multiple recordings made on days post-plating 5, 7, 9 and 12, the trapezoidal area-under-the-curve of the component is calculated.Data from the assay component CCTE_Shafer_MEA_dev_per_burst_interspike_interval was analyzed into 1 assay endpoint. This assay endpoint, CCTE_Shafer_MEA_dev_per_burst_interspike_interval, was analyzed in the negative analysis fitting direction relative to DMSO as the negative control and baseline of activity. Using a type of functional reporter, gain or loss-of-signal activity can be used to understand electrical activity.\nOn the day prior to culture, each well was coated thoroughly with 150 uL of 0.05% polyethyleneimine (PEI, Sigma Cat P3143) in 50 mM HEPES (Sigma Cat H7523) at a pH of 8. The plate was incubated at 37C for one hour. PEI was rinsed out with 500 uL of sterile water three times. Plates were stored at 4C until the day of culture. This culture was plated at a seeding density of 1.5 x 10^5 cells/well on a 48-well MEA plate, prepared as described above. Cells were administered via a 25 uL media/laminin ([…]; Sigma Cat L2020-1MG) drop directly onto the microelectrode array, as adding the cells with the laminin results in better attachment than pre-coating with laminin. After 2 hours, an additional 475 uL of cortical media was added and the cells returned to the incubator. Exposure starts at day 0 of plating and is continued over twelve days of network development until the experiment is terminated. Cells are fed with fresh medium on DIV 5 and 9, following the recordings on those days. The entire volume of media in the well is exchanged and any vehicle or compound treatment is renewed. Complete details are found in OP-NHEERL/ISTD/SBB/TJS/2015-03-r0 (available on request, email shafer.tim@epa.gov). Measurement of the electrical activity is non-invasive, and recordings can be made from the same plate over multiple different days of the culture. In cortical neurons, this allows for the measurement of extracellular action potentials over the period during which networks form in the MEA plate.", "values": [{"smiles": "c1ccc2cc3ccccc3cc2c1", "outcome": "inactive"}, {"smiles": "FC(F)(F)C(F)(F)C(F)(F)C(F)(F)C(F)(F)C(F)(F)I", "outcome": "inactive"}, {"smiles": "OC(Cn1cncn1)(Cn1cncn1)c1ccc(F)cc1F", "outcome": "inactive"}, {"smiles": "Nc1ccn([C@@H]2O[C@H](CO)[C@@H](O)[C@@H]2O)c(=O)n1", "AC50": "254 nM (active)", "outcome": "inactive"}, {"smiles": "NNC(=O)c1ccncc1", "outcome": "inactive"}, {"smiles": "NCC(F)(F)C(F)(F)C(F)(F)C(F)(F)F", "outcome": "inactive"}, {"smiles": "O=C(Cl)C(F)(F)C(F)(F)C(F)(F)C(=O)Cl", "outcome": "inactive"}, {"smiles": "CCN(CC)C(=S)SSC(=S)N(CC)CC", "AC50": "157 nM (active) and 39.7 nM (active)"}, {"smiles": "c1ccc2c(c1)-c1cccc3c1c-2cc1ccccc13", "outcome": "inactive"}, {"smiles": "CC[C@H](C)C(=O)O[C@H]1C[C@H](O)C=C2C=C[C@H](C)[C@H](CC[C@@H](O)C[C@@H](O)CC(=O)O)[C@H]21", "outcome": "inactive"}, {"smiles": "NC(=O)N1c2ccccc2C=Cc2ccccc21", "outcome": "inactive"}, {"smiles": "OC(O)(C(F)C(O)(O)C(F)(F)F)C(F)(F)F", "outcome": "inactive"}, {"smiles": "COc1cc2c(c(OC)c1OC)-c1ccc(OC)c(=O)cc1[C@@H](NC(C)=O)CC2", "AC50": "6.47 nM (active)"}, {"smiles": "Cn1cc[nH]c1=S", "outcome": "inactive"}, {"smiles": "OCCC(F)(F)C(F)(F)C(F)(F)C(F)(F)F", "outcome": "inactive"}, {"smiles": "CCOc1ccc2[nH]cc(C(=O)NCc3ccccc3)c(=O)c2n1", "outcome": "inactive"}, {"smiles": "C[C@]12C=CC(=O)C=C1CC[C@H]1[C@@H]3C[C@@H](O)[C@](O)(C(=O)CO)[C@@]3(C)C[C@H](O)[C@@]12F", "outcome": "inactive"}, {"smiles": "CCCC(CCC)C(=O)O", "outcome": "inactive"}, {"smiles": "FC(F)(F)COC(OCC(F)(F)F)OCC(F)(F)F", "outcome": "inactive"}]}]}
